Results reported in PubChem BioAssay (Tox21).
Results filed as inconclusive are left out. The source made the active and inactive calls. Unless noted, calls follow the shape of the dose curve; as a rule, active = well fitted curve in the direction sought with a large enough effect in the repeat runs; inconclusive = weak or mixed curves; inactive = no such curve, though single readings can be large; an effect the other way counts as inactive or inconclusive.

Experiments:
[1] = biological target: Aryl hydrocarbon receptor (Homo sapiens) (UniProt P35869); test: qHTS assay to identify small molecule that activate the aryl hydrocarbon receptor (AhR) signaling pathway (AID 743085);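 also: HG2L7.5c1 human HepG2 liver cells with stably integrated DRE-driven firefly reporter; series mostly up to about 70 µM; nearly all actives have a fitted effect of over 15% in size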
Summary of the method: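 Measured in HG2L7.5c1 cells: CellTiter-Fluor signal (30 min incubation, 37C) for viability, then luciferase luminescence (30 min, room temperature). Compound contact time was 24 h at 37C, following a 5 h pre-incubation.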

[2] = qHTS assay to identify small molecule that activate the aryl hydrocarbon receptor (AhR) signaling pathway - cell viability counter screen (AID 743086);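 also: HepG2 liver cells carrying the AhR DRE luciferase reporter; series mostly up to about 70 µM; nearly all actives have a fitted effect of over 45% in size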
Summary of the method: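 HepG2-AhR-luc (HG2L7.5c1) cells, 4000/well, were preincubated 5 h at 37C, exposed to compound in qHTS format for 24 hr at 37C, then given CellTiter-Fluor for 30 min; viability was read as fluorescence in the reporter wells.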

[3] = biological target: Peroxisome proliferator-activated receptor gamma (Homo sapiens) (UniProt P37231); test: qHTS assay to identify small molecule agonists of the peroxisome proliferator-activated receptor gamma (PPARg) signaling pathway (AID 743094; active = well fitted activation curve with a large enough effect in the signal ratio in the repeat runs, not every such curve was filed as active; the % refers to the signal ratio)
Summary of the method: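 Following 5 h plating at 37C, PPARg-bla HEK293H cells receive compound or DMSO for 17 h; fluorescence intensity is recorded after LiveBLAzer B/G loading for 1 h at room temperature.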

[4] = biological target: Peroxisome proliferator-activated receptor gamma (Homo sapiens) (UniProt P37231); test: qHTS assay to identify small molecule antagonists of the peroxisome proliferator-activated receptor gamma (PPARg) signaling pathway (AID 743191; calls by dose curve; also: series mostly up to about 63 µM; nearly all actives have a fitted effect of over 30% in size)
Summary of the method: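 GeneBLAzer PPARg UAS-bla HEK293H cells carrying a UAS-driven beta-lactamase reporter were plated at 3000 cells/well, preincubated 5 h at 37C, then given compound for 17 h at 37C; LiveBLAzer B/G FRET substrate was read after 1 h at room temperature.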

[5] = qHTS assay to identify small molecule antagonists of the peroxisome proliferator-activated receptor gamma (PPARg) signaling pathway - cell viability counter screen (AID 743194); also: nearly all actives have a fitted effect of over 55% in size
Summary of the method: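 PPARg-UAS-bla HEK293H cells were plated, rested 5 h at 37 C, then treated with compounds plus rosiglitazone (50 nM final) for 17 h at 37 C; viability was then read by CellTiter-Glo luminescence after 30 min at room temperature.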

[6] = qHTS assay for small molecule agonists of the antioxidant response element (ARE) signaling pathway - cell viability counter screen (AID 743203; calls by dose curve; also: nearly all actives have a fitted effect of over 55% in size)
Summary of the method: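 Compounds in DMSO were pinned onto ARE-bla HepG2 cells plated 5 hrs earlier at 2,000 cells/well. Sixteen hours later at 37C/5% CO2, CellTiter-Glo was added and luminescence measured after 30 min at room temperature.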

[7] = qHTS assay for small molecule activators of the heat shock response signaling pathway (AID 743210; active = well fitted activation curve with a large enough effect in the signal ratio in the repeat runs, with a control signal flat, not every such curve was filed as active; the % refers to the signal ratio; also: series mostly up to about 63 µM)
Summary of the method: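 HSE-bla HeLa cells (beta-lactamase reporter under heat shock response elements) were exposed to compounds for 5 h at 37 C, then loaded with LiveBLAzer B/G FRET substrate for 2.5 h at room temperature before fluorescence reading.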

[8] = qHTS assay to identify small molecule agonists of the peroxisome proliferator-activated receptor delta (PPARd) signaling pathway - cell viability counter screen (AID 743211); also: nearly all actives have a fitted effect of over 55% in size
Summary of the method: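 Following 5 h plating at 37 C and 5% CO2, PPARd UAS-bla HEK293H cells took up test compounds for 17 h. Viability was quantified by luminescence 30 min after CellTiter-Glo addition at room temperature.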

[9] = biological target: Peroxisome proliferator-activated receptor delta (Homo sapiens) (UniProt Q03181); test: qHTS assay to identify small molecule agonists of the peroxisome proliferator-activated receptor delta (PPARd) signaling pathway (AID 743212; calls by dose curve)
Summary of the method: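 GeneBLAzer PPARd UAS-bla HEK293H cells (beta-lactamase reporter under UAS control), plated and rested 5 h at 37 C, then exposed to compounds in DMSO at 37 C; LiveBLAzer B/G FRET substrate added, 2 h room temperature, fluorescence read.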

[10] = biological target: Peroxisome proliferator-activated receptor delta (Homo sapiens) (UniProt Q03181); test: qHTS assay to identify small molecule antagonists of the peroxisome proliferator-activated receptor delta (PPARd) signaling pathway (AID 743215; active = well fitted inhibition curve with a large enough effect in the signal ratio in the repeat runs, not every such curve was filed as active; the % refers to the signal ratio;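 also: cells stimulated with agonist L165041 at 300 nM final during compound exposure; series mostly up to about 62 µM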)
Summary of the method: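 With L165041 present at 300 nM final, compounds were incubated 17 h at 37 C on PPARd UAS-bla HEK293H cells. A FRET-based beta-lactamase substrate was then applied for 2 h at room temperature and fluorescence intensity recorded.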

[11] = biological target: Bile acid receptor (Homo sapiens) (UniProt Q96RI1); test: qHTS assay to identify small molecule antagonists of the farnesoid-X-receptor (FXR) signaling pathway (AID 743217; active = well fitted inhibition curve with a large enough effect in the signal ratio in the repeat runs, not every such curve was filed as active; the % refers to the signal ratio)
Summary of the method: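 In this cell-based antagonist screen, inhibition of CDCA-driven (50 uM final) UAS-beta-lactamase expression in HEK 293T cells was measured by FRET fluorescence following 16 h compound exposure at 37 °C.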

[12] = qHTS assay to identify small molecule agonists of the farnesoid-X-receptor (FXR) signaling pathway - cell viability counter screen (AID 743218); also: nearly all actives have a fitted effect of over 45% in size
Summary of the method: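 After 16 h at 37 C with test compounds, FXR-bla HEK 293T cells were given LiveBLAzer B/G substrate for 2 h at RT and then CellTiter-Glo; luminescence was taken after 30 min.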

[13] = qHTS assay to identify small molecule antagonists of the farnesoid-X-receptor (FXR) signaling pathway - cell viability counter screen (AID 743221; active = well fitted cell-killing curve with a large enough effect in the repeat runs, not every such curve was filed as active; also: nearly all actives have a fitted effect of over 50% in size)
Summary of the method: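 Compound effects on cell number were measured as CellTiter-Glo luminescence in HEK 293T cells expressing FXR-UAS-bla, after 16 h at 37 C with 50 uM CDCA (final).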

[14] = biological target: Vitamin D3 receptor (Homo sapiens) (UniProt P11473); test: qHTS assay to identify small molecule agonists of the vitamin D receptor (VDR) signaling pathway (AID 743222; calls by dose curve)
Summary of the method: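 VDR-bla cells were seeded, left 4 h, treated with compounds in DMSO for 16 h, incubated 2 h at RT with B/G FRET substrate, and read for fluorescence.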

[15] = biological target: Vitamin D3 receptor (Homo sapiens) (UniProt P11473); test: qHTS assay to identify small molecule antagonists of the vitamin D receptor (VDR) signaling pathway (AID 743223; active = well fitted inhibition curve with a large enough effect in the signal ratio in the repeat runs, not every such curve was filed as active; the % refers to the signal ratio)
Summary of the method: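 Beta-lactamase activity in VDR-bla cells is measured by FRET substrate fluorescence (2 h, room temperature) after cells spend 16 h at 37C with test compound and 3 nM final 1alpha,25-dihydroxyvitamin D3.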

[16] = qHTS assay for small molecule agonists of the antioxidant response element (ARE) signaling pathway (AID 743202; active = well fitted activation curve with a large enough effect in the signal ratio in the repeat runs, not every such curve was filed as active; the % refers to the signal ratio)
Summary of the method: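 Read-out: LiveBLAzer B/G FRET substrate fluorescence after 2 h at room temperature, following 16 h compound treatment at 37 C of HepG2 cells carrying an ARE-driven beta-lactamase reporter.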

[17] = qHTS assay for small molecule activators of the heat shock response signaling pathway - cell viability counter screen (AID 743209); also: nearly all actives have a fitted effect of over 50% in size
Summary of the method: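 Counter screen for cytotoxicity in HeLa HSE-bla reporter cells. Treatment was 5 h at 37 C; viability was detected by luminescent ATP assay (CellTiter-Glo) in the same wells as the beta-lactamase read.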

[18] = qHTS assay to identify small molecule antagonists of the peroxisome proliferator-activated receptor delta (PPARd) signaling pathway - cell viability counter screen (AID 743213); also: nearly all actives have a fitted effect of over 50% in size
Summary of the method: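 Same-well viability: cells pre-incubated 5 h, dosed with compound plus 300 nM L165041, kept 17 h at 37 C, FRET substrate 2 h RT, then CellTiter-Glo 30 min RT and luminescence.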

[19] = qHTS assay to identify small molecule agonists of the vitamin D receptor (VDR) signaling pathway - cell viability counter screen (AID 743224); also: series mostly up to about 63 µM; nearly all actives have a fitted effect of over 50% in size
Summary of the method: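 Here cell health was gauged by luminescent ATP detection (CellTiter-Glo, 30 min RT) in VDR-bla cells that had been incubated with test compounds for 16 h at 37C and 5% CO2.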

[20] = biological target: Bile acid receptor (Homo sapiens) (UniProt Q96RI1); test: qHTS assay to identify small molecule agonists of the farnesoid-X-receptor (FXR) signaling pathway (AID 743220; active = well fitted activation curve with a large enough effect in the signal ratio in the repeat runs, not every such curve was filed as active; the % refers to the signal ratio)
Summary of the method: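 Beta-lactamase reporter under UAS control in GeneBLAzer FXR HEK 293T cells (5000/well) measured with LiveBLAzer FRET substrate after 2 h at room temperature. Compound exposure lasted 16 h at 37C.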
% is scaled to controls: 0 for no effect and ±100 for the full control effect.

Bile acid receptor (Homo sapiens), sequence (Q96RI1 whole entry, looked up): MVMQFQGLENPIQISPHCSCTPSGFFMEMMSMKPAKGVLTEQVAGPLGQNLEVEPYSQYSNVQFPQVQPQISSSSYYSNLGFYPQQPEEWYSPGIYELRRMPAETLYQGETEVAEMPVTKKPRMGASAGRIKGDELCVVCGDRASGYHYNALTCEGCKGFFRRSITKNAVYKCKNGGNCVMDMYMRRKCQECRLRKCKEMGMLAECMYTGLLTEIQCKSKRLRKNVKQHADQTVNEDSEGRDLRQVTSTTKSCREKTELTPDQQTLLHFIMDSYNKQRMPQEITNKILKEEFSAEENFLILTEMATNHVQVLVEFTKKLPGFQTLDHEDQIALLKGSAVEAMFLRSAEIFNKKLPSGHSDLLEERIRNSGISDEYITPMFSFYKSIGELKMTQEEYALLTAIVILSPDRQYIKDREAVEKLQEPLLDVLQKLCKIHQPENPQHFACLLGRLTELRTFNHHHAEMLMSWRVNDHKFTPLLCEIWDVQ
Vitamin D3 receptor (Homo sapiens), sequence (P11473 whole entry, looked up): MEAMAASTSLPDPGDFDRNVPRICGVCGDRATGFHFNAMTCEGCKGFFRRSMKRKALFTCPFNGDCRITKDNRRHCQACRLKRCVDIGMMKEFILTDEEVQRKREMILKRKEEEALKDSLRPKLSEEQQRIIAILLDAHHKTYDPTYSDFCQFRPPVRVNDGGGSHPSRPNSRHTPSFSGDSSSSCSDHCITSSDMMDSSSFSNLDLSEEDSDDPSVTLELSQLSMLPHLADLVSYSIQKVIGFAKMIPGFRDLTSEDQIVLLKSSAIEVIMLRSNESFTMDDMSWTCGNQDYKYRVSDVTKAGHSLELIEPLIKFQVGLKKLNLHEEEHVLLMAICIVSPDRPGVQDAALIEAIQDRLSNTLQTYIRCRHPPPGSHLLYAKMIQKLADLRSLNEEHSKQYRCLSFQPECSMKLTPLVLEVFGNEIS
Peroxisome proliferator-activated receptor delta (Homo sapiens), sequence (Q03181 whole entry, looked up): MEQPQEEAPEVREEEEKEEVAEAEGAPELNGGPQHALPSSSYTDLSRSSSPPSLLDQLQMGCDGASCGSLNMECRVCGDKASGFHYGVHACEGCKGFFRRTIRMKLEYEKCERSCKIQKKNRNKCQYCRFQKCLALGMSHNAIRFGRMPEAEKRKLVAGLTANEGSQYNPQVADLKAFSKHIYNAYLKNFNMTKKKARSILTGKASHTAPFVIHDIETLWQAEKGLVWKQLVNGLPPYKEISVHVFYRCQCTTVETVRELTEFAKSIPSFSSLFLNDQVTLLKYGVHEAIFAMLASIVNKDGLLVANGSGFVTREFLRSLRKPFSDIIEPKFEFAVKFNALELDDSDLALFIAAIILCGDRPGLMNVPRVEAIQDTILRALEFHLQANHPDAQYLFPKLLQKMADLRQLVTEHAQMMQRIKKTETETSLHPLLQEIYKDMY
Aryl hydrocarbon receptor (Homo sapiens), sequence (P35869 whole entry, looked up): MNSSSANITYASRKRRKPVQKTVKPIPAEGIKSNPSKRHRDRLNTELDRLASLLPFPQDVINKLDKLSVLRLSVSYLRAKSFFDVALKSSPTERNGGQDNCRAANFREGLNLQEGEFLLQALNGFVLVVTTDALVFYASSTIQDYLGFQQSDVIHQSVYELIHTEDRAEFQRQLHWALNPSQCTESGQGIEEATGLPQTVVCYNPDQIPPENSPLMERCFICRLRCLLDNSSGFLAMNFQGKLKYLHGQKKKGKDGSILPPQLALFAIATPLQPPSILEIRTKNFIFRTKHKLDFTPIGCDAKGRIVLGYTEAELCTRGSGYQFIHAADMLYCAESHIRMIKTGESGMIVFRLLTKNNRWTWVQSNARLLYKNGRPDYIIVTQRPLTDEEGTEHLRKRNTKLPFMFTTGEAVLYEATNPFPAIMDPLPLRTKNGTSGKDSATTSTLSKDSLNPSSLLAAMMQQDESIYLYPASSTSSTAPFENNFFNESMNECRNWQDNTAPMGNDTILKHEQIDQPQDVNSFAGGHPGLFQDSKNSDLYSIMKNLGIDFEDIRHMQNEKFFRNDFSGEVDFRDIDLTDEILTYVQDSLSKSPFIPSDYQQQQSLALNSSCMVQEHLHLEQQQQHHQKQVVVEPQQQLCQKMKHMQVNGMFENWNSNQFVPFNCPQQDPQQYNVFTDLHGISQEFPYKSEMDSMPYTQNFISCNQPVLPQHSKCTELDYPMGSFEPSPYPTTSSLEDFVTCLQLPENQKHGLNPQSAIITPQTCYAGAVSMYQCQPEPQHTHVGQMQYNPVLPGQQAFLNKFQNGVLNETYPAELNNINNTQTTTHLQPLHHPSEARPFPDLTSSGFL
Peroxisome proliferator-activated receptor gamma (Homo sapiens), sequence (P37231 whole entry, looked up): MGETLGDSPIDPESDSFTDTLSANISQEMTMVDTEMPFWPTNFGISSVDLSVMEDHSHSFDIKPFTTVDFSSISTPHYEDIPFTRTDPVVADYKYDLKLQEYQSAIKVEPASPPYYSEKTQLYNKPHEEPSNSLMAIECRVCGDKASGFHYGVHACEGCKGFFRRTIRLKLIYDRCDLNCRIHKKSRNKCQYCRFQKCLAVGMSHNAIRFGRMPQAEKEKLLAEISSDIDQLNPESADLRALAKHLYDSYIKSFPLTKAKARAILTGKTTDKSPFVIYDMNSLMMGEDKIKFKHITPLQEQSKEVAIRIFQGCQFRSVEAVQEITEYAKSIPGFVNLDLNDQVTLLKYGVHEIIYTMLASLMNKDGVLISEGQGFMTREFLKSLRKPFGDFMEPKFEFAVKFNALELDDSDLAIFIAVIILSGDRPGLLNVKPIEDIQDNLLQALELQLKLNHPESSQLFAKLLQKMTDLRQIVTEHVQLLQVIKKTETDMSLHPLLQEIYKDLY

CCN1CCN(C(=O)N[C@@H](C(=O)N[C@@H]2C(=O)N3[C@@H]2SC(C)(C)[C@H]3C(=O)O)c2ccccc2)C(=O)C1=O
inactive: Potency [1] | outcome [2] | outcome [3] | outcome [4] | outcome [5] | outcome [6] | outcome [7] | outcome [8] | outcome [9] | outcome [10] | outcome [11] | outcome [12] | outcome [13] | outcome [14] | outcome [15]

CC(C)c1cc(C(C)C)cc(C(C)C)c1
inactive: Potency [1] | outcome [2] | outcome [3] | outcome [5] | Potency [16] | outcome [6] | Potency [17] | outcome [7] | outcome [8] | outcome [9] | outcome [18] | outcome [12] | outcome [13] | outcome [14] | outcome [15] | outcome [19]

CCCCOCCCC
inactive: Potency [1] | outcome [2] | outcome [3] | outcome [5] | Potency [16] | outcome [6] | Potency [17] | outcome [7] | outcome [8] | outcome [18] | outcome [12] | outcome [13] | outcome [14] | outcome [15] | outcome [19]

COc1ccc(Cl)cc1C
inactive: Potency [1] | outcome [2] | outcome [3] | outcome [5] | Potency [16] | outcome [6] | Potency [17] | outcome [7] | outcome [8] | outcome [18] | outcome [12] | outcome [13] | outcome [14] | outcome [19]

CCCCCCC(O)CO (configuration not stated)
inactive: Potency [1] | outcome [2] | outcome [3] | outcome [4] | outcome [5] | outcome [6] | Potency [17] | outcome [7] | outcome [8] | outcome [10] | outcome [11] | outcome [12] | outcome [20] | outcome [19]

C=CCn1cc[n+](C)c1
inactive: Potency [1] | outcome [2] | outcome [3] | outcome [4] | outcome [5] | outcome [6] | outcome [7] | outcome [8] | outcome [12] | outcome [13] | outcome [14] | outcome [15] | outcome [19]

CC(=O)c1c(C)cc(C(C)(C)C)cc1C
inactive: Potency [1] | outcome [2] | outcome [3] | outcome [4] | outcome [5] | outcome [6] | outcome [7] | outcome [8] | outcome [9] | outcome [18] | outcome [10] | outcome [12] | outcome [13] | outcome [14] | outcome [15] | outcome [19]

O=C(OOC(=O)c1ccccc1)c1ccccc1
inactive: Potency [1] | outcome [2] | outcome [3] | outcome [5] | Potency [16] | outcome [6] | Potency [17] | outcome [7] | outcome [8] | outcome [9] | outcome [18] | outcome [10] | outcome [12]

C[C@@H](CN1CC(=O)NC(=O)C1)N1CC(=O)NC(=O)C1
inactive: Potency [1] | outcome [3] | outcome [4] | outcome [5] | outcome [6] | Potency [17] | outcome [7] | outcome [8] | outcome [9] | outcome [18] | outcome [12] | outcome [13] | outcome [14] | outcome [15] | outcome [19]

CC(C)(C)c1ccc(N)cc1
inactive: Potency [1] | outcome [3] | outcome [4] | outcome [5] | Potency [16] | outcome [6] | Potency [17] | outcome [7] | outcome [8] | outcome [9] | outcome [10] | outcome [13] | outcome [14] | outcome [19]

CC(C)(C)C(=O)NCCCC(=O)O
inactive: Potency [1] | outcome [3] | outcome [5] | Potency [16] | outcome [6] | Potency [17] | outcome [7] | outcome [8] | outcome [9] | outcome [18] | outcome [12] | outcome [13] | outcome [14] | outcome [15] | outcome [19]

CN(C)c1cc(NC(=O)CNC(C)(C)C)c(O)c2c1C[C@H]1C[C@H]3[C@H](N(C)C)C(=O)C(C(N)=O)=C(O)[C@@]3(O)C(=O)C1=C2O
inactive: Potency [1] | outcome [3] | outcome [4] | outcome [5] | outcome [6] | Potency [17] | outcome [7] | outcome [9] | outcome [18] | outcome [10] | outcome [11] | outcome [12] | outcome [20] | outcome [13] | outcome [14] | outcome [15] | outcome [19]

c1cc2ccc3ccc4ccc5cccc6c(c1)c2c3c4c56
inactive: activation [1] 0.485% [at 3.79 µM] | activity change, negative = cytotoxicity [5] 27.2% [at 2.7 µM] | viability change, negative = cytotoxic [6] 6.8% [at 3.74 µM] | activity change, negative = cytotoxicity [17] 1.58% [at 2.7 µM] | activity change, negative = cytotoxicity [8] -28.1% [at 2.7 µM] | viability change, negative = cytotoxic [18] -10.9% [at 2.83 µM] | ratio activity, negative = inhibition [10] 2.1% [at 2.83 µM] | activity change, negative = inhibition [11] 6.71% [at 2.69 µM] | viability change, negative = cytotoxic [12] 0.833% [at 2.7 µM] | activity change, negative = cytotoxicity [13] 2.77% [at 2.69 µM] | activity change, negative = inhibition [15] -9.77% [at 3.11 µM] | activity change, negative = cytotoxicity [19] 11.1% [at 2.7 µM]

CCCc1ccc(O)c(OC)c1
inactive: Potency [1] | outcome [3] | outcome [4] | outcome [5] | Potency [16] | Potency [17] | outcome [7] | outcome [8] | outcome [18] | outcome [12] | outcome [13] | outcome [14] | outcome [19]
